The campaign covered roughly 340,000 compounds. About 3,300 (0.97%) were called active.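 How the source made its calls: active means mean activation above about 17%, with every replicate also reaching it (limit read from the data, passing the limit was not always enough); inconclusive means only one of the two conditions met; inactive means the rest.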 What follows is part of a selection rich in actives, with near analogues and random picks from the rest.
Molecular target: Protein FosB (Mus musculus) (UniProt P13346)
Sequence (P13346 whole entry, looked up): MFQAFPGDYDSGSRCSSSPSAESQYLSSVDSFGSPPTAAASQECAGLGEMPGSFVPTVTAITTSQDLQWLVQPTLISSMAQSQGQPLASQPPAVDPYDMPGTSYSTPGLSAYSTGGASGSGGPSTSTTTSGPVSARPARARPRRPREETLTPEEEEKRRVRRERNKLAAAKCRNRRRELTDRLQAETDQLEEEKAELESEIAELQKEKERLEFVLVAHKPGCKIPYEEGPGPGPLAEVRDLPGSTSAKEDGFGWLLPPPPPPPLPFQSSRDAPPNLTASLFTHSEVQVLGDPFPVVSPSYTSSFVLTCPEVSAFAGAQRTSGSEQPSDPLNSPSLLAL
Experiment: enhancers of mouse delta FosB DNA binding – biochemical, fluorescence polarization, TAMRA-CDK5 oligo, single point, primary screen (AID 493131);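 further: fluorescence polarization rise as delta FosB binds a TAMRA Cdk5 AP-1 oligo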
Details: purified delta FosB, at 25 µM, active compounds read high, percent of positive-control signal above neutral wells

activation, active:
COc1ccc(-c2cc(=O)oc3cc(OC(C)C(=O)Nc4ccc(CN5CCOCC5)cc4)ccc23)cc1 (centres undefined) 28.5%
O=C(N/N=C/c1ccco1)c1ccc(NC(=O)C2CC2)cc1 31.9%
CCCOc1ccc(C(=O)C(CCC(CNCC)C(=O)c2ccc(OCCC)cc2)CNCC)cc1 (centres undefined) 18.7%
CC(=O)Nc1ccc(NC(=O)COc2ccccc2C(=O)Nc2cccc(Cl)c2Cl)cc1 26%
COc1ccc(NC(=O)CCC(=O)Nc2nnc(C3CCCCC3)s2)cc1 23.2%
Cc1nn(Cc2ccc(Cl)cc2)c(Cl)c1/C=N/NC(=O)CNc1ccccc1F 20.3%
O=C(Cn1nnc(-c2ccc3c(c2)OCO3)n1)NCc1ccco1 33.3%
Cc1ccc(-c2cc(C(=O)NCc3cn(C)nc3C)c3cc(Br)ccc3n2)cc1 36.8%
O=C(N/N=C/c1cccc(O)c1)c1cc2c(ccc3ccccc32)o1 36.7%
CCOc1ccc(-n2c(SCC(=O)Nc3ccc(OC)cc3)nc3sc4c(c3c2=O)CCN(C)C4)cc1 50.3%
O=C(Nc1ccccc1)c1ccc(NC(=O)c2cccs2)cc1 19%
COc1cccc(CNC(=O)c2nnn(CC(=O)Nc3cc(Cl)ccc3C)c2N)c1 70.5%
COc1ccc(Cn2c(=S)[nH]c3cc(C(=O)N4CCCCC4)ccc3c2=O)cc1 67.5%
CN(C)CCCN(C(=O)c1ccc(S(=O)(=O)N2CCCCCC2)cc1)c1nc2ccc(Br)cc2s1 41%
c1ccc(CN2CCC(N=C3NN=C(c4ccc5c(c4)OCCO5)CS3)CC2)cc1 18.3%
CC(=O)Nc1ccc(Nc2c3ccccc3nc3ccccc23)cc1 107%
C#CCOCCOCCOCCNc1nc(N2CCN(C(=O)C([C@@H](C)O)n3cc([C@@H](N)CCCCN)nn3)CC2)nc(N2CCN(C(=O)[C@H](CCCCN)n3cc(CN)nn3)CC2)n1 (some centres undefined) 31.3%

activation, inactive:
COc1ccc(OC)c(NC(=O)C2CCCN2S(=O)(=O)c2cccc3nsnc23)c1 (centres undefined) -12.4%
CC(=O)Nc1ccc(S(=O)(=O)N2CCC(NC(=O)c3ccccc3)CC2)cc1 3.46%
CC(=O)Nc1ccc(S(=O)(=O)N(C)c2nc3ccccc3nc2Cl)cc1 -7.23%
O=C(COc1ccccc1Cl)Nc1ccc(C(=O)c2ccc(C(=O)O)cc2)cc1 -0.74%
Cc1ccc(NC(=O)Cn2nnc(C(=O)NCc3ccco3)c2N)c(C)c1 14.6%
CN(C)CCN(C(=O)C1=COCCO1)c1nc2ccc(Cl)cc2s1 -10.2%
CCOC(=O)CNC(=O)CSc1nnc(-c2cccc(OC)c2)n1CC -2.27%
O=c1c(/C=N/O)coc2ccc(Cl)cc12 -6.61%
Cc1ccc(C(=O)NC(C)c2ccccc2)cc1Br (centres undefined) -1.72%
Cc1sc2ncnc(N3CCC(C(=O)Nc4ccc(F)cc4Cl)CC3)c2c1C -2.12%
COc1ccccc1CC(=O)Nc1ccc(S(=O)(=O)N2CCCC2)cc1 -8.89%
NN=C(NN=Cc1ccccc1)c1ccccc1 -14.8%
O=C(NCC1CCCCC1)NCC1CCCCC1 -3.89%
N#CC(C#N)=CN=c1ccn(Cc2ccc(Cl)cc2Cl)cc1 -0.0405%
CCCCn1c(N)c(N(CCC(C)C)C(=O)c2ccc([N+](=O)[O-])o2)c(=O)[nH]c1=O -0.599%
NC(=O)Nc1ccc(C(=O)OCC(=O)NC2CCCc3ccccc32)cc1 (centres undefined) 0.99%
O=C(CN1C(=O)S/C(=C\c2ccccc2Cl)C1=O)NC1C=CS(=O)(=O)C1 (centres undefined) -2.97%
S=C(NCc1ccc2c(c1)OCO2)NCc1ccco1 -2.47%
CC(C)Nc1ccc(-n2nc3ccccc3[n+]2[O-])cc1 -2.96%
COc1ccccc1C(=O)COC(=O)CNS(=O)(=O)c1ccc(NC(C)=O)cc1 -5.62%
O=C(CN(C(=O)CCC(=O)Nc1nccs1)c1ccc(F)cc1)NCc1ccc2c(c1)OCO2 6.39%
CC1=C(C(=O)OCc2ccccc2)C(c2ccc(C(F)(F)F)cc2)NC(=O)N1CCCCCC(=O)O (centres undefined) -6.43%
COc1ccc(CNC(=O)c2ccc3oc(C(C)C)nc3c2)cc1 -6.34%
Cc1ccc(S(=O)(=O)NCC(=O)Nc2ccc3c(c2)OCCO3)cc1 -0.347%
CCCC1C(=O)N2C(N(C)C)=Nc3ccc(C)cc3N2C1=O (centres undefined) 6.69%
CC1=NN(c2cccc(Cl)c2)C(=O)C12CC(C)=C(C)CS2 (centres undefined) -6.87%
COc1ccc(C(=O)Nc2cccc(S(C)(=O)=O)c2)cc1 -0.053%
Cn1c(=O)c2c(nc(Br)n2CCSc2nc3ccccc3o2)n(C)c1=O 1.42%
Cc1ccc2c(c1)C1CN(C)CCC1N2C(=S)Nc1ccc(OC(F)F)cc1 (centres undefined) -5.28%
O=C(Cc1ccccc1)Nc1cccc(C(=O)N/N=C/c2ccco2)c1 -7.68%
COc1ccc(OC)c(S(=O)(=O)N(C)CC(=O)N2CCN(c3ccccc3)CC2)c1 3.45%
O=C(CN(Cc1ccccc1)C(=O)CCC(=O)Nc1ccccn1)NCCc1ccccc1 -12.5%
C=CCn1c(Oc2ccc(C(=O)OC)cc2)nc2c1c(=O)n(C)c(=O)n2C 2.74%
Clc1ccc(-n2nnnc2-c2cnc(-c3ccccn3)nc2-c2cccs2)cc1 -8.45%
Cc1c(/C=N\NC(=O)c2cc3ccccc3o2)c2ccccc2n1C -8.02%
O=C(Nc1ccccc1C(F)(F)F)c1cc(-c2ccc(O)cc2)on1 0.0145%
COc1ccc(/C=C/C(=O)Nc2ccc(C)cc2)cc1S(=O)(=O)N1CCOCC1 -1.41%
CCN(CC)CCNc1ccc(Cl)cc1[N+](=O)[O-] 4.58%
CCOC(=O)N1CCN(C(=O)C2CCCN(c3ncnc4c3sc3cccc(F)c34)C2)CC1 (centres undefined) -16.9%
COc1ccc(C2=Nc3cc(C)ccc3OC2)cc1 -10.5%
Cc1ccccc1NC(=O)CCOc1ccccc1 -7.98%
C=CCNC(=O)c1cc(-c2ccccc2O)on1 -2.37%
C/C(CC(=O)NCc1ccc(Cl)cc1)=N\NC(=O)COc1ccc(C)cc1Br -6.55%
Cn1ncc2c(NNC(=O)Cc3cccc4ccccc34)ncnc21 2.75%
COc1cc(C(=O)N2CCN(C/C=C/c3ccccc3)CC2)cc(OC)c1C -7.31%
CCOc1ccc(CNC(=O)C2CCCN(c3nnc(C)c4c(C)n(-c5ccccc5)nc34)C2)cc1 (centres undefined) -5.11%
COC(=O)c1ccc(C2C(Oc3ccccc3C)C(=O)N2CCc2ccc(OC)c(OC)c2)cc1 (centres undefined) -14.8%
Cc1cc(NC(=O)CSc2nnc(-c3ccco3)n2N)no1 2.33%
CCCCNC(=S)N/N=C1\CCCCc2ccccc21 -5.41%
C[C@@H](CN1CCC[C@H]1CN1C(N)=NC[C@@H]1Cc1ccccc1)N1C[C@@H](Cc2ccccc2)N(CCCC2CCCC2)C1=N -7.85%
CC(C)Sc1nc(N)nc2c1ncn2C1OC(CO)C(O)C1O (centres undefined) -4.1%
COc1ccc(C(=O)n2nc(C)c(Br)c2C)cc1OC 3.74%
COc1cccc(NC(=O)COC(=O)CCOc2ccccc2OC)c1 2.67%
CCn1nc(C)c(/C=N/NC(=O)Cc2ccc(Cl)cc2)c1C -5.48%
CCOCCCNC(=O)C(NC(=O)c1ccc(=O)[nH]c1)c1ccc(Cl)cc1 (centres undefined) -7.55%
CC1COc2ccccc2N1C(=O)c1cccnc1Cl (centres undefined) -2.06%
CC(Sc1nncn1C)C(=O)Nc1ccccc1-c1ccccc1 (centres undefined) -4.45%
Nc1ccccc1/C=N\N=C/c1ccccc1N 1.65%
CCOC(=O)c1ccc(NC(=O)C2CC(=O)Nc3nc4ccccc4n32)cc1 (centres undefined) 7.67%
O=C1c2ccccc2C(=O)N1CCCCCCN1C(=O)c2ccccc2C1=O -2.1%
Cc1cc(C)n(CC(O)COc2ccc(C(C)(C)C)cc2)n1 (centres undefined) -7.22%
CCCOc1ccc(Cn2c(O)cc(=O)[nH]c2=O)cc1 3.75%
COc1cc(C(=O)NC2CCN(Cc3ccccc3)CC2)cc(Cl)c1OC(C)C -2.75%
CC(NC(=O)c1cccc(S(=O)(=O)N2CCc3ccccc3C2)c1)c1ccco1 (centres undefined) 7.07%
COc1ccc(S(=O)(=O)N2CCCC2CNC(=O)C(=O)NC2CC2)cc1 (centres undefined) -3.99%
COc1ccccc1NC(=O)CCC(=O)OC(C)C(=O)c1ccccc1 (centres undefined) -0.918%
CC(NC(=O)CCCC1CCCCC1)c1ccc(S(N)(=O)=O)cc1 (centres undefined) -18.3%
CCCOc1ccc(/C=N/NC(=O)C2CC2)c(OCCC)c1 -10.6%
O=C(CSCc1ccc([N+](=O)[O-])cc1)Nc1cccc(C(=O)Nc2ccccc2C(=O)O)c1 -3.8%
CCCc1cc(=O)[nH]c(SCC(=O)Nc2sc3c(c2C#N)CCCC3)n1 -10.9%
CCN(CC)c1ccc(S(=O)(=O)N2CCOCC2)cc1NC(=O)CSc1cccc[n+]1[O-] 4.76%
NC(=O)c1cc(-c2cccnc2)nc2ccc(Br)cc12 0.097%

— PubChem BioAssay AID493131 (Broad Institute, 2011)
